Assay outcomes as filed in PubChem BioAssay.
PglD inh: inhibitors of Campylobacter jejuni PglD acetyltransferase; purified PglD enzyme, DTNB colorimetric CoA detection; inhibition, % at 12.5 µM; hit rate 0.098% among 360,000; in the data active means inhibition above about 16%, passing the limit was not always enough; inconclusive means no clear call, values can overlap the other calls
C2C12 statin: protects C2C12 myotubes from simvastatin toxicity | ATP luminescence, 48 h; scaled: DMSO 0, geranylgeraniol control 100 | rescue of ATP level, % at 7.49 µM | hit rate 0.78% among 330,000;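 active means mean ATP rescue above about 67%, or every replicate alone reaching that limit, limit read from the data, passing the limit was not always enough; inconclusive means no clear call, values can overlap the other calls; inactive means mean under the limit and some replicate under it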;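 further: myotubes were challenged with 10 µM simvastatin during compound exposure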
F508del corr: correctors of CFTR F508del function in bronchial epithelial cells | CFBE cells, YFP halide quenching; stimulated with forskolin plus potentiator P3; % fluorescence drop versus neutral controls | activity (quench increase), % at 7.58 µM | hit rate 0.36% among 350,000 | AID 720511;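 active means mean added fluorescence quench of at least 8% versus neutral control, with both replicates also reaching 8%; inconclusive means only one of the mean or replicate conditions met; inactive means mean below 8% and not both replicates reaching 8%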;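 further: cells transiently co-express mutant CFTR-F508del with the halide-sensitive YFP; corrector assay measuring rescue of mutant channel to the surface after 24 h compound exposure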
ARNT TACC3 PPI: ARNT/TACC3 interaction disruption; AlphaScreen His-ARNT PAS-B/GST-TACC3 binding, luminescence; TACC3 fragment carries E629A point mutation; hit rate 0.66% among 390,000; Q9Y6A5; inhibition, % at 9.99 µM;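 active means mean inhibition of replicates at least 50% and at least half of replicates each reaching 50%; inconclusive means half or more replicates reach 50% but mean below 50%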
Large screens that a line does not name were inactive. An excerpt weighted towards active compounds, which were near 1.4% of everything screened.

COc1ccc(S(=O)(=O)Nc2cccc3ccc(O)cc23)cc1	F508del corr 14 (no result: C2C12 statin)
O=C(NCCN1C(=O)S/C(=C\c2ccc(OC(F)F)cc2)C1=O)C1=COCCO1	none (no result: PglD inh, C2C12 statin, F508del corr)
C/C(=N\NC(=O)CNc1cccc(Cl)c1C)C1CC1	none (no result: PglD inh, C2C12 statin)
O=C(CN1CCCC1)Nc1cc(C(F)(F)F)ccc1Cl	none (no result: PglD inh, C2C12 statin)
COc1ccc(C#Cc2cnc3c(c2)C(=O)N([C@@H](C)CO)C[C@@H](C)[C@H](CN(C)C(=O)Nc2cccc(OC)c2)O3)cc1	C2C12 statin 112 (no result: PglD inh, ARNT TACC3 PPI)
Cc1noc(C)c1S(=O)(=O)N(C)C[C@H]1Oc2ccc(NC(=O)CCCN(C)C)cc2C(=O)N([C@H](C)CO)C[C@H]1C	none (no result: C2C12 statin)
COc1ccc(C#Cc2c(-c3ccccc3)n(-c3ccccc3)c3ccc(CO)cc23)cc1	C2C12 statin 89
COc1ccc(NC(=O)N(C)C[C@H]2OCCCC[C@H](C)Oc3ccc(NS(C)(=O)=O)cc3C(=O)N([C@@H](C)CO)C[C@@H]2C)cc1	none (no result: C2C12 statin)
O=c1c2c(nc3c(-c4ccc(Cl)cc4)c[nH]n13)CCC2	ARNT TACC3 PPI 46
CC(C)NC(=O)Nc1ccc2c(c1)C(=O)N([C@H](C)CO)C[C@@H](C)[C@@H](CN(C)C)O2	none (no result: ARNT TACC3 PPI)
CN(C)C(=O)[C@H]1[C@H](CO)[C@H]2Cn3c(ccc(C4=CCCC4)c3=O)[C@@H]1N2CCC(F)(F)F	none (no result: PglD inh, C2C12 statin, ARNT TACC3 PPI)
O=C(NCCC1=CCCCC1)C1COc2ccccc2O1 (configuration not stated)	C2C12 statin 146 (no result: F508del corr)
Cc1c(NC(=S)N/N=C/c2cc([N+](=O)[O-])ccc2O)c(=O)n(-c2ccccc2)n1C	ARNT TACC3 PPI 70
C[C@@H]1CCCCO[C@H](CN(C)C(=O)Nc2cccc3ccccc23)[C@H](C)CN([C@H](C)CO)C(=O)c2cc(NS(=O)(=O)c3ccc(F)cc3)ccc2O1	none (no result: C2C12 statin)
C(=N\c1nccs1)/Nc1nccs1	C2C12 statin 98 (no result: PglD inh, F508del corr)
C[C@@H]1CN([C@H](C)CO)C(=O)Cc2cc(NS(=O)(=O)c3ccc(Cl)cc3)ccc2O[C@@H]1CN(C)Cc1ccc(C(F)(F)F)cc1	C2C12 statin inconclusive
COc1ccc(CNC(=O)C[C@@H]2CC[C@@H](NC(=O)c3cccc(F)c3)[C@@H](CO)O2)cc1	none
N#Cc1c(=O)c2nc(NCc3ccccc3)ncc2n2ccccc12	ARNT TACC3 PPI 53 (no result: F508del corr)
C[C@@H]1CN([C@@H](C)CO)C(=O)Cc2cc(NC(=O)C3CC3)ccc2O[C@H]1CN(C)Cc1ccc(Oc2ccccc2)cc1	C2C12 statin 74
O=C(Nc1ccc(N2CCOCC2)c(Cl)c1)c1cccnc1	C2C12 statin 91.9 (no result: F508del corr)
COCCNC(=O)C1CCCN(C(=O)c2ccc(OC)c(F)c2)CC1 (configuration not stated)	none (no result: ARNT TACC3 PPI)
O=C(O)/C=C/C(=O)Nc1ccc2c(c1)C(=O)c1ccccc1C2=O	ARNT TACC3 PPI 48 (no result: PglD inh, C2C12 statin)
Cc1ccc2nc(-c3ccccc3Cl)cc(C(=O)Nc3cc(C)on3)c2c1	C2C12 statin 109.5 (no result: F508del corr)
COc1ccc(OC)c(Nc2cc3ccccc3c(=O)[nH]2)c1	ARNT TACC3 PPI 38
Cc1ccc2sc(N3CCN(C(=O)c4ccc([N+](=O)[O-])o4)CC3)nc2c1C	C2C12 statin 85
O=S(=O)(c1ccccc1)N(CC1CO1)c1cc(Cl)ccc1Cl (configuration not stated)	none (no result: ARNT TACC3 PPI)
COc1ccc(S(=O)(=O)N(C)C[C@H]2Oc3ncc(C#CC4(O)CCCC4)cc3C(=O)N([C@@H](C)CO)C[C@H]2C)cc1	none
C[C@@H]1CN([C@@H](C)CO)C(=O)c2c(c3ccccc3n2C)-c2ccccc2CO[C@H]1CN(C)S(=O)(=O)CC(F)(F)F	none (no result: C2C12 statin)
CN1[C@@H]2Cn3c(ccc(-c4ccc(F)cc4)c3=O)[C@H]1[C@@H](C(=O)NC1CCCCC1)[C@@H]2CO	none
O=C(NCC(=O)N(Cc1cccs1)C(C(=O)NC1CCCCC1)c1cccnc1)c1ccco1 (configuration not stated)	C2C12 statin 133 (no result: F508del corr)
COc1ccc(-c2cc(C3CC3)nc3sc(C#N)c(N)c23)cc1	C2C12 statin 77 (no result: F508del corr)
COc1cccc(Nc2c(Nc3cccc(OC)c3)c(=O)c2=O)c1	none
CCCn1c(/N=C/c2ccccc2O)nc2ccccc21	none (no result: F508del corr)
O=C(NN=Cc1ccccc1O)C1CC1	ARNT TACC3 PPI 39
COCc1cc(C)nc(OCC(=O)N/N=C/c2ccccc2O)c1C#N	ARNT TACC3 PPI 81 (no result: PglD inh, C2C12 statin)
[O-][n+]1cccc2cccc(O)c21	ARNT TACC3 PPI 53
C[C@@H]1CN([C@@H](C)CO)C(=O)c2cccc(NC(=O)Nc3ccccc3)c2O[C@H]1CN(C)CC1CCCCC1	none
c1ccc(-c2nc3ccccc3nc2-c2ccccn2)nc1	none (no result: PglD inh, C2C12 statin, F508del corr)
O=C(Cc1ccccc1)NCc1cccnc1	none
CCSc1nnc(NC(=O)c2c(-c3ccccc3Cl)noc2C)s1	C2C12 statin 126 (no result: F508del corr)
O=C(CCCCn1c(=O)c2ccccc2n(CC(=O)NC2CCCC2)c1=O)NC1CCCC1	C2C12 statin 81 (no result: F508del corr)
NS(=O)(=O)c1ccc(CCNc2nn3c(-c4cccc(OC(F)(F)F)c4)cnc3s2)cc1	F508del corr 14 (no result: ARNT TACC3 PPI)
CC(C)CC#Cc1cnc2c(c1)C(=O)N([C@H](C)CO)C[C@@H](C)[C@@H](CN(C)C(=O)Cc1ccccc1)O2	none
O=[N+]([O-])c1ccc(O)c(/C=N/Nc2ccccc2Cl)c1	none
C[C@@H]1CN([C@@H](C)CO)C(=O)c2cc(/C=C/c3ccccc3)cnc2O[C@H]1CN(C)Cc1ccc2c(c1)OCO2	none
CCOc1ccccc1NC(=O)C1CCCN(S(=O)(=O)c2ccc(OC)c(C)c2)C1 (configuration not stated)	C2C12 statin 122 (no result: F508del corr)
C=C/C=C/[C@@H]1C(=C)CN2[C@H]1[C@H](Cc1ccccc1)OC(=O)[C@@H]2Cc1ccccc1	none (no result: C2C12 statin)
CC(C)NC(=O)N(C)C[C@@H]1Oc2ccc(NC(=O)C3CCCCC3)cc2CC(=O)N([C@@H](C)CO)C[C@H]1C	none
C=CCCCCCCCCc1nc(=S)[nH][nH]1	C2C12 statin 148 (no result: F508del corr)
O=[N+]([O-])c1cc(/C=N/N/C(=N/c2ccccn2)c2ccccn2)ccc1O	ARNT TACC3 PPI 66 (no result: PglD inh, C2C12 statin)
C[C@@H]1CN([C@@H](C)CO)C(=O)Cc2cc(NC(=O)CCN3CCOCC3)ccc2O[C@H]1CN(C)CC1CC1	none
S=C(Nc1ccc2nsnc2c1)NC1CCCCC1	ARNT TACC3 PPI 24.9 (no result: PglD inh, C2C12 statin)
COc1ccccc1NC(=O)c1nc(S(=O)(=O)Cc2ccccc2)ncc1Cl	none
C[C@@H]1CN([C@@H](C)CO)C(=O)c2cc(NS(=O)(=O)c3cccs3)ccc2O[C@@H]1CN(C)S(C)(=O)=O	none
O=C(N[C@H]1CC[C@H](CCNC(=O)C2CCCCC2)O[C@H]1CO)c1ccccn1	none
COC(=O)c1cn(CC(=O)N2C(C)CCCC2C)c2ccccc12 (configuration not stated)	C2C12 statin 104.5 (no result: F508del corr, ARNT TACC3 PPI)
O=C(NCC(=O)N(c1ccc2c(c1)OCO2)C(C(=O)NC1CCCC1)c1ccncc1)c1ccco1 (configuration not stated)	C2C12 statin 66 (no result: F508del corr)
CN(C)S(=O)(=O)c1ccc(S(=O)(=O)N(Cc2ccco2)Cc2ccccc2Cl)cc1	none (no result: F508del corr)
CN(C)CCNC(=O)c1cccc2nc3c(ccc4ccccc43)nc12	F508del corr 19 (no result: PglD inh, C2C12 statin)
COc1cc2sc3cc(NCCCN4CCOCC4)ccc3c(=O)c2cc1OC	ARNT TACC3 PPI 28
CCN1[C@H](C(=O)Nc2nccs2)[C@@H](CO)[C@@H]2Cn3c(ccc(/C=C/c4ccccc4)c3=O)[C@@H]21	none (no result: PglD inh, C2C12 statin, ARNT TACC3 PPI)
